Source: publication PMC5700166

Assays:
Test in all cases: protein-binding microarray (PBM); PBM: ~300 nM protein, 6 mM HEPES pH 7.8, 80 mM KCl, 0.5 mM EDTA, 0.5 mM EGTA, 6% glycerol, 35 ng/ul poly-dIdC, 1% milk, 1 h, room temperature; Ap Aiptasia and Nv Nematostella (sea anemones) / Co Capsaspora / Aq Amphimedon (sponge) / Dm Drosophila / Hu human; RHD is the Rel homology domain; high values mean tight binding
Details in all cases: dsDNA, one strand shown
GST-Ap-NF-kB RHD = biological target: T1, GST-Ap-NF-kB RHD (Exaiptasia pallida (Aiptasia), UniProt A0A913YAJ5 2-422)
T1 sequence: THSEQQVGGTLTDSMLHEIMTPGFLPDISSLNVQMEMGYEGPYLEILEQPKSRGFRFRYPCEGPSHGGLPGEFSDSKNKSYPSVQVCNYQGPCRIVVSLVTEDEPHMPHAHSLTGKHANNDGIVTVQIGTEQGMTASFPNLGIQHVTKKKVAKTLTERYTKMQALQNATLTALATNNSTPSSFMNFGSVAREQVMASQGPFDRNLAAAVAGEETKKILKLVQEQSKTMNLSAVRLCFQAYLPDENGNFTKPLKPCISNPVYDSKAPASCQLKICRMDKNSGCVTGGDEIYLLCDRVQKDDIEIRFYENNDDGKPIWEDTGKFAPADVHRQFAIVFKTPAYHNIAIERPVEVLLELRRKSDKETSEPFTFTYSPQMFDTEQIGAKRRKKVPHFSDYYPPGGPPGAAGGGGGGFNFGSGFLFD

GST-Co-NF-kB = biological target: T2, GST-Co-NF-kB (Capsaspora owczarzaki, UniProt F1ARL5 200-546)
T2 sequence: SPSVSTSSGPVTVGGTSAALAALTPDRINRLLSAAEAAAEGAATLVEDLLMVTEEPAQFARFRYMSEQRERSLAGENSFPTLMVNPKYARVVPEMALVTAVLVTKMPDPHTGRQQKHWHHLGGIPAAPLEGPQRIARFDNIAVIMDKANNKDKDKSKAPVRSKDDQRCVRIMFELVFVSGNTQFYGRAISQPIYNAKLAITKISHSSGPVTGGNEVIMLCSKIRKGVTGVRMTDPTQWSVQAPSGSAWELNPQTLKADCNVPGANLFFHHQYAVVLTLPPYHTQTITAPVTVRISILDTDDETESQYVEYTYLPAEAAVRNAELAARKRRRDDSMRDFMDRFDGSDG

GST-Dm-Relish = biological target: T3, GST-Dm-Relish (Drosophila melanogaster, UniProt Q94527 99-473)
T3 sequence: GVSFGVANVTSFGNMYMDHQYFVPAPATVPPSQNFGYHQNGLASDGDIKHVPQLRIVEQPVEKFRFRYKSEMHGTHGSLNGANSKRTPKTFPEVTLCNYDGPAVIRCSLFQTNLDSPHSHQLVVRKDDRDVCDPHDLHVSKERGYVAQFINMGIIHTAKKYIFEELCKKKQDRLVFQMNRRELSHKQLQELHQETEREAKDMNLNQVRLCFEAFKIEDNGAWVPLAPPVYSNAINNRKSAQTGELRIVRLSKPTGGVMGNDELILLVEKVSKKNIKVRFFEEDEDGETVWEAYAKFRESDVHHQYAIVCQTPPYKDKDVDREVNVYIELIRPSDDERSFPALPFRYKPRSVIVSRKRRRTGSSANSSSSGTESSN

GST-Aq-NF-kB = biological target: T4, GST-Aq-NF-kB (Amphimedon queenslandica, UniProt A9Y5G7 2-389)
T4 sequence: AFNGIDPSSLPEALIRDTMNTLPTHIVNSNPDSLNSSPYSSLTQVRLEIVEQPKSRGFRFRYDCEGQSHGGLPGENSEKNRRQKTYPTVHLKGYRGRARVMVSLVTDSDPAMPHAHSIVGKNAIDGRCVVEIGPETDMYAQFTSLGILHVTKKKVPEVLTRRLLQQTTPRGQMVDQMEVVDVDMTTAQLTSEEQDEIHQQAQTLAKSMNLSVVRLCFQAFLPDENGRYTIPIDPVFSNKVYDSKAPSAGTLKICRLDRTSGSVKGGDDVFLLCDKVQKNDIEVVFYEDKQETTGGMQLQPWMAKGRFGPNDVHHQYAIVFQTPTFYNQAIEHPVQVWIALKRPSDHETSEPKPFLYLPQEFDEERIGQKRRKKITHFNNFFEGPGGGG

[1] = biological target: T5, GST-Nv-NF-kB (Ser allele) (Nematostella vectensis, UniProt A7UNT2 2-411)
T5 sequence: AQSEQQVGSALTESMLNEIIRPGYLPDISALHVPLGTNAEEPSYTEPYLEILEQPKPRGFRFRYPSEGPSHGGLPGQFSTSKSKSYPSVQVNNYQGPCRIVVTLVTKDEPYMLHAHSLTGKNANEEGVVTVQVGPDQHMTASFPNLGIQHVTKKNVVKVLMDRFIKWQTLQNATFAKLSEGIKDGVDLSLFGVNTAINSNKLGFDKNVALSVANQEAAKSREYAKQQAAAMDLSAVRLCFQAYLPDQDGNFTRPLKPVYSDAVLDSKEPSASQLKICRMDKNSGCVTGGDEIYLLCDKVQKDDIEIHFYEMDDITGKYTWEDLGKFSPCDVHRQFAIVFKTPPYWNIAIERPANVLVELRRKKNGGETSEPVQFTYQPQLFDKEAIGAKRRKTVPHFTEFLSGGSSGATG

Row | Sequence | binding signal (GST-Ap-NF-kB RHD) [z-score] | binding signal (GST-Co-NF-kB) [z-score] | binding signal (GST-Dm-Relish) [z-score] | binding signal (GST-Aq-NF-kB) [z-score] | binding signal [1] [z-score]
1 | CCGATTAACATCATTTATCCCGGTGATGTTAATCGGGTCTTGATTCGCTTGACGCTGCTG | 1.16 | 2.85 | 1.77 | 1.14 | 
2 | CCGATTAACATCAAGCCCCCCCTTGATGTTAATCGGGTCTTGATTCGCTTGACGCTGCTG | 4.63 | 3.04 | 4.77 | 4.92 | 4.35
3 | CCGATTAACATCAAGGGGGGAGGTGATGTTAATCGGGTCTTGATTCGCTTGACGCTGCTG | 4.12 | 5.65 | 3.23 | 4.07 | 4.04
4 | CCGATTAACATCATAGTGAGGGGTGATGTTAATCGGGTCTTGATTCGCTTGACGCTGCTG | 2.05 | 1.74 |  | 1.09 | 
5 | CCGATTAACATCAGGCAACCCCATGATGTTAATCGGGTCTTGATTCGCTTGACGCTGCTG | 1.67 | 1.23 | 2.62 | 1.4 | 
6 | CCGATTAACATCATGGGGGGGAATGATGTTAATCGGGTCTTGATTCGCTTGACGCTGCTG | 6.87 | 8.77 | 4.72 | 5.36 | 
7 | CCGATTAACATCAAGGGGGGGAGTGATGTTAATCGGGTCTTGATTCGCTTGACGCTGCTG | 4.51 | 7.82 | 3.56 | 4.43 | 
8 | CCGATTAACATCAGTCCCCCCCATGATGTTAATCGGGTCTTGATTCGCTTGACGCTGCTG | 5.83 | 6.28 | 4.23 | 4.7 | 3.57
9 | CCGATTAACATCATCCGCGGGAGTGATGTTAATCGGGTCTTGATTCGCTTGACGCTGCTG | 1.05 | 1.38 |  | 1.92 | 
10 | CCGATTAACATCACGGATATCCCTGATGTTAATCGGGTCTTGATTCGCTTGACGCTGCTG | 1.57 | 1.15 | 2.04 | 2.76 | 
11 | CCGATTAACATCAGGGGGGGGGATGATGTTAATCGGGTCTTGATTCGCTTGACGCTGCTG | 6.37 | 7.03 | 5.78 | 5.02 | 
12 | CCGATTAACATCAGGGGGGGATATGATGTTAATCGGGTCTTGATTCGCTTGACGCTGCTG | 6.21 | 5.9 | 4.91 | 5.29 | 5.63
13 | CCGATTAACATCACGGGGGGGGCTGATGTTAATCGGGTCTTGATTCGCTTGACGCTGCTG | 4.19 | 5.11 | 4.98 | 4.34 | 
14 | CCGATTAACATCAGTACTTCCCATGATGTTAATCGGGTCTTGATTCGCTTGACGCTGCTG | 1.53 | 1.42 | 9.09 | 2.53 | 
15 | CCGATTAACATCACTTCCCCCCCTGATGTTAATCGGGTCTTGATTCGCTTGACGCTGCTG | 5.69 | 8 | 4.33 | 4.94 | 5.01
16 | CCGATTAACATCAAGGGGGGAAATGATGTTAATCGGGTCTTGATTCGCTTGACGCTGCTG | 6.16 | 7.79 | 4.47 | 5.8 | 8.51
17 | CCGATTAACATCACCGGAATTCCTGATGTTAATCGGGTCTTGATTCGCTTGACGCTGCTG | 1.13 | 1.36 | 3.45 | 2.36 | 
18 | CCGATTAACATCAAGGTGTTCCCTGATGTTAATCGGGTCTTGATTCGCTTGACGCTGCTG | 1.65 | 2.38 | 4.31 | 2.49 | 
19 | CCGATTAACATCACGGGCACCCCTGATGTTAATCGGGTCTTGATTCGCTTGACGCTGCTG | 1.72 | 1.34 | 2.01 | 2.04 | 
20 | CCGATTAACATCAGGGCTTCCCATGATGTTAATCGGGTCTTGATTCGCTTGACGCTGCTG | 1.44 | 1.01 | 8.36 | 3.5 | 
21 | CCGATTAACATCACGGTACGGGGTGATGTTAATCGGGTCTTGATTCGCTTGACGCTGCTG | 2.02 | 2.2 | 1.48 | 1.51 | 
22 | CCGATTAACATCAGGGGGGGAACTGATGTTAATCGGGTCTTGATTCGCTTGACGCTGCTG | 6.55 | 8.33 | 5.17 | 4.84 | 
23 | CCGATTAACATCAGGACACCCCATGATGTTAATCGGGTCTTGATTCGCTTGACGCTGCTG | 1.22 | 1.49 | 1.93 | 1.61 | 
24 | CCGATTAACATCAGGGGTACACATGATGTTAATCGGGTCTTGATTCGCTTGACGCTGCTG | 1.77 | 4.09 | 1.13 | 1.07 | 
25 | CCGATTAACATCATAAGGGGTGTTGATGTTAATCGGGTCTTGATTCGCTTGACGCTGCTG | 2.3 | 1.09 |  | 1.91 | 
26 | CCGATTAACATCACTCCCCCCCATGATGTTAATCGGGTCTTGATTCGCTTGACGCTGCTG | 5.11 | 6.71 | 3.23 | 4.01 | 3.12
27 | CCGATTAACATCACCCCCTCCCCTGATGTTAATCGGGTCTTGATTCGCTTGACGCTGCTG | 3.75 | 4.75 | 5.21 | 4.84 | 
28 | CCGATTAACATCAGGGGGGGGAATGATGTTAATCGGGTCTTGATTCGCTTGACGCTGCTG | 7.86 | 8.84 | 5.27 | 5.65 | 
